Unmarked numbers belong to inactive results. Active and inactive are the calls of the source. No rule for the calls is given here.

This test in a line: xanthine oxidase inhibitors, late-stage follow-up, counter-screen for NOX1 inhibitor project, biochemical (AID 2556). Conditions: xanthine oxidase superoxide assay.
For orientation: IC50 means the concentration that gives 50% inhibition. For the compound `Cc1cc(Cl)ccc1NC(=S)NNC(=S)Nc1ccc(F)cc1`, the IC50 was 11 µM. To `FC(F)(F)c1ccc2c(c1)Nc1ccccc1S2` belongs 20.7 µM; to `O=C(Oc1ccccc1N1CCCCC1)c1sc2ccccc2c1Cl`, 11.1 µM; to `CN(C)c1ccc(NC(=O)Nc2ccc(OCc3ccccc3)cc2)cc1`, 2 µM (active). The same measure for `COc1cc(-c2nc(-c3ccccc3)c(-c3ccccc3)[nH]2)ccc1O`: 11.2 µM. As for `c1ccc2c(c1)Nc1nc3ccccc3nc1N2`, the IC50 was 3.5 µM (active).

The values are drawn from PubChem BioAssay AID2556 (The Scripps Research Institute Molecular Screening Center, 2010).
